PubChem BioAssay (EPA / NIEHS)
“And” between values parts separate entries of the source, which are not always exact repeats. Identical values can stand only once. Where a structure was tested more than once in an assay, its records may differ in their call. The source made the active and inactive calls. The calls were made as follows: active = hit-call score of the fitted dose curve at least 0.9, where 1 is the maximum; inactive = score below 0.9.

Experiments:
[1] = ATG_GRE_CIS: Attagene CIS-FACTORIAL HepG2 Assay for human Glucocorticoid Response Elements (GRE) (AID 2282947); conditions: HepG2 GRE cis-reporter, Attagene multiplex mRNA; actives raise or lower the signal
Outline: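 Reporter transcripts read by RT-PCR with capillary electrophoresis fluorescence after a 24 h chemical exposure of HepG2 cells transiently transfected with multiple cis-element reporter units. Gain or loss fitted against DMSO.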

[2] = ATG_ISRE_CIS: Attagene CIS-FACTORIAL HepG2 Assay for human Interferon Regulatory Factor 1 (IRF1) binding to an Interferon-Stimulated Response Element (ISRE) (AID 2282948); conditions: HepG2 ISRE cis-reporter (Attagene), mRNA transcription readout; actives raise or lower the signal
Outline: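 Multiplexed mRNA reporter readout in human liver HepG2 cells: cis-element-driven reporters transfected, compound added for 24 h, transcripts amplified, fluorescently labelled and sized by capillary electrophoresis; curve fitting bidirectional against DMSO.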

[3] = ATG_M_32_CIS: Attagene CIS-FACTORIAL HepG2 Assay for M32 Transcription Factor (Internal Marker) (AID 2282949); conditions: HepG2 Attagene cis-factorial M32 reporter, mRNA; actives raise or lower the signal;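 also: background control marker of the multiplexed CIS panel rather than a real target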
Outline: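 HepG2 transfectants (cis-regulated reporter transcription units) dosed 24 h. Reporter mRNA by RT-PCR plus CE, analysed as gain or loss relative to DMSO.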

[4] = ATG_M_06_CIS: Attagene CIS-FACTORIAL HepG2 Assay for M06 Transcription Factor (Internal Marker) (AID 2282950); conditions: HepG2 Attagene CIS-FACTORIAL M06 internal marker reporter; actives raise or lower the signal
Outline: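 Internal background marker within multiplexed cis-reporter HepG2 system. Cells transiently transfected, dosed 24 h; reporter mRNA measured by RT-PCR, HpaI digestion and capillary electrophoresis. Bidirectional fit relative to DMSO.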

[5] = molecular target: Hypoxia-inducible factor 1-alpha (Homo sapiens) (UniProt Q16665); test: ATG_HIF1a_CIS: Attagene CIS-FACTORIAL HepG2 Assay for human Hypoxia Inducible Factor 1 (HIF1A) (AID 2282951); conditions: HepG2 Attagene cis-factorial HIF1a reporter transcription; actives raise or lower the signal
Sequence of Hypoxia-inducible factor 1-alpha (Homo sapiens) (Q16665 whole entry, looked up): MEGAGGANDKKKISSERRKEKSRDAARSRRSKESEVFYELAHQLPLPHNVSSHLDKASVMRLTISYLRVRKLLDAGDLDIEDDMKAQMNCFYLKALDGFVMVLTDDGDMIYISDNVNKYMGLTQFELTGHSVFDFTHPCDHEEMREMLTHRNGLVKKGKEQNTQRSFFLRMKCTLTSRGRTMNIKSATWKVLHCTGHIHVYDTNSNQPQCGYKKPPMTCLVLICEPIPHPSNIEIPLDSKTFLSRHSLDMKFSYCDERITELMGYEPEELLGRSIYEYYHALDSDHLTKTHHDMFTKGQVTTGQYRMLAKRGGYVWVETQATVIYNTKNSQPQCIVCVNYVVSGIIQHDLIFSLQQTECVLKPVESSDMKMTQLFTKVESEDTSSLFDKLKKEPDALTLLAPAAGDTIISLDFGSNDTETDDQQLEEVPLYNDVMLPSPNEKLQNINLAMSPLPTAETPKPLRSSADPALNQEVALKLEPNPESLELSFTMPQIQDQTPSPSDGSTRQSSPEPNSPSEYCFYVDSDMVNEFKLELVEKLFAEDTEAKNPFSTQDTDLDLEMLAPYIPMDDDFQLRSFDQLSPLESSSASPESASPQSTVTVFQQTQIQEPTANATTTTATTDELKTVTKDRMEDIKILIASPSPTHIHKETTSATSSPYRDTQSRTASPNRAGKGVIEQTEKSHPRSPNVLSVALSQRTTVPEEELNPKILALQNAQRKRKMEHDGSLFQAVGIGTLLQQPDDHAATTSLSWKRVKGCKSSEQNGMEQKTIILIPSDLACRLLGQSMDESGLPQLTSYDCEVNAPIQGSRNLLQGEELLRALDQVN
Outline: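 Dosed 24 h, transfected HepG2 cells yielded total RNA whose reporter transcripts were RT-PCR-amplified and sized by capillary electrophoresis using fluorescent labelling; DMSO defined baseline, with gain and loss of signal both fitted.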

[6] = molecular target: Hepatocyte nuclear factor 6 (Homo sapiens) (UniProt Q9UBC0); test: ATG_HNF6_CIS: Attagene CIS-FACTORIAL HepG2 Assay for human Hepatocyte Nuclear Factor 6 (HNF6) (AID 2282952); conditions: HepG2 Attagene cis-factorial HNF6 reporter transcription; actives raise or lower the signal
Sequence of Hepatocyte nuclear factor 6 (Homo sapiens) (Q9UBC0 whole entry, looked up, the tested form may be a part): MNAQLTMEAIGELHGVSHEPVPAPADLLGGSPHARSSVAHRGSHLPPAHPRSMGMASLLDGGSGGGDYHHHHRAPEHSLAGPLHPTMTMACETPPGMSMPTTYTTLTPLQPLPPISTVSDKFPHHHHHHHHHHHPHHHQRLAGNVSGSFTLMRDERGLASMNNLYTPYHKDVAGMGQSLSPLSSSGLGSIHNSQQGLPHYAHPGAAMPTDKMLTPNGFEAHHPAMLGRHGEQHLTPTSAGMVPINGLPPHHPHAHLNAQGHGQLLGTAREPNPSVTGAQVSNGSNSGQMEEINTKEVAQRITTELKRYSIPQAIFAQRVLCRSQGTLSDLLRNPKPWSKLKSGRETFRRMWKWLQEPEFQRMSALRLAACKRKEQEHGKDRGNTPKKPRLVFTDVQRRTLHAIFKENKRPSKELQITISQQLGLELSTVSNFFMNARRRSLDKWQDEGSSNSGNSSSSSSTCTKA
Outline: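 First, HepG2 cells were transfected with the multiplexed cis reporter library and dosed with chemical for 24 h. Next, RNA was reverse-transcribed, PCR-amplified and fluorescently labelled. Finally, HpaI-digested fragments were read by capillary electrophoresis.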

[7] = molecular target: Heat shock factor protein 1 (Homo sapiens) (UniProt Q00613); test: ATG_HSE_CIS: Attagene CIS-FACTORIAL HepG2 Assay for human Heat Shock Transcription Factor 1 (HSE) (AID 2282953); conditions: HepG2 HSE cis-reporter, Attagene RNA transcription; actives raise or lower the signal
Sequence of Heat shock factor protein 1 (Homo sapiens) (Q00613 whole entry, looked up): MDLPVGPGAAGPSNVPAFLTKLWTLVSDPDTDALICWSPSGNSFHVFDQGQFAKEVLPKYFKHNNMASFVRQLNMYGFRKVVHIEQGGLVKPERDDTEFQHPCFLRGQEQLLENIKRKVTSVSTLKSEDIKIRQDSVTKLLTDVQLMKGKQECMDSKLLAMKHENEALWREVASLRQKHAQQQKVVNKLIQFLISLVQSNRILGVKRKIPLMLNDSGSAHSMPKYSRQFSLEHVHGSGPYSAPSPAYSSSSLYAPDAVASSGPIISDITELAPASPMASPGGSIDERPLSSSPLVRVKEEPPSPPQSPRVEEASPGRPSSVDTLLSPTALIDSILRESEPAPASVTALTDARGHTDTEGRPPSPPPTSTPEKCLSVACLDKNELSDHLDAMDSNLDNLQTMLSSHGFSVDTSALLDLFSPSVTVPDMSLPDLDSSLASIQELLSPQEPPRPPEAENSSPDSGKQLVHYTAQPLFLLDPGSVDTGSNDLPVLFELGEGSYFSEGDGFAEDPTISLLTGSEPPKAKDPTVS
Outline: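 HepG2 cells transfected with cis-promoter reporter units sensing endogenous transcription factor activity; reporter mRNA quantified 24 h post-dose by RT-PCR and capillary electrophoresis of 6-FAM-labelled products. Bidirectional fitting against DMSO.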

[8] = ATG_MRE_CIS: Attagene CIS-FACTORIAL HepG2 Assay for human Metal Responsive Element (MRE) (AID 2282954); conditions: HepG2 MRE cis-reporter transcription, Attagene multiplex; actives raise or lower the signal
Outline: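 Endogenous MRE-dependent transcription read as reporter mRNA in transiently transfected human HepG2 cells at 24 h. RNA reverse-transcribed, PCR-amplified, labelled and resolved by capillary electrophoresis; gain or loss relative to DMSO.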

[9] = molecular target: Paired box protein Pax-6 (Homo sapiens) (UniProt P26367); test: ATG_Pax6_CIS: Attagene CIS-FACTORIAL HepG2 Assay for human Paired Box 6 (PAX6) (AID 2282956); conditions: HepG2 CIS-FACTORIAL PAX6 reporter transcription, RNA readout; actives raise or lower the signal
Sequence of Paired box protein Pax-6 (Homo sapiens) (P26367 whole entry, looked up): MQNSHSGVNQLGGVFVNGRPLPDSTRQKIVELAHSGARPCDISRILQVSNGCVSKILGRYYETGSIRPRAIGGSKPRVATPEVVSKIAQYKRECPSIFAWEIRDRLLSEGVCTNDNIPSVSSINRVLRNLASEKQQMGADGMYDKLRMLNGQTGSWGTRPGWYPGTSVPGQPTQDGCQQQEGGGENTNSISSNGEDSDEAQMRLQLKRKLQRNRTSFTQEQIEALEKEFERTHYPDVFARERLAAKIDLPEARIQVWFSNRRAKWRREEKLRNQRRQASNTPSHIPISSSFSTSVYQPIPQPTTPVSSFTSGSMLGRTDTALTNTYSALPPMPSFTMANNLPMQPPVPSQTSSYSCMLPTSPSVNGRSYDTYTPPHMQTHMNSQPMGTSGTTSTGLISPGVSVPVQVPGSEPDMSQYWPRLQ
Outline: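 Fluorescent RT-PCR products separated by capillary electrophoresis report PAX6-linked promoter mRNA in HepG2 cells 24 h post-dose. Curves fitted bidirectionally, DMSO as negative control.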

[10] = ATG_PXRE_CIS: Attagene CIS-FACTORIAL HepG2 Assay for human Pregnane X Receptor Element (PXRE) (AID 2282957); conditions: HepG2 Attagene CIS-FACTORIAL PXRE reporter, mRNA; actives raise or lower the signal
Outline: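 After a 24 h chemical incubation, total RNA from transfected HepG2 cells was reverse-transcribed and reporter cDNA amplified, FAM-labeled, HpaI-digested and sized by capillary electrophoresis. DMSO served as baseline for bidirectional curve fitting.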

[11] = ATG_PPRE_CIS: Attagene CIS-FACTORIAL HepG2 Assay for human Peroxisome Proliferator-activated Response Element (PPRE) (AID 2282958); conditions: HepG2 PPRE cis-element reporter, Attagene transcription factor profiling; actives raise or lower the signal
Outline: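 Measured endpoint: PPRE-controlled reporter mRNA, detected by RT-PCR and capillary electrophoresis fluorescence, from transiently transfected HepG2 cells 24 h after dosing. Curves fitted in both directions using DMSO baseline.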

[12] = ATG_RORE_CIS: Attagene CIS-FACTORIAL HepG2 Assay for human RAR-related Orphan Receptor Element (RORE) (AID 2282959); conditions: HepG2 Attagene cis-factorial RORE reporter, mRNA; actives raise or lower the signal
Outline: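 Transiently transfected HepG2 reporter cells were treated 24 h. Reporter transcripts were detected by RT-PCR and capillary electrophoresis, with bidirectional fitting against DMSO.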

[13] = ATG_Sox_CIS: Attagene CIS-FACTORIAL HepG2 Assay for human SRY-box transcription factor (SOX) (AID 2282960); conditions: HepG2 Attagene cis-factorial SOX reporter, mRNA; actives raise or lower the signal
Outline: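 Gain- or loss-of-signal endpoint, fitted bidirectionally with DMSO as negative control. Based on reporter mRNA from transfected HepG2 cells harvested 24 h post-treatment and quantified via RT-PCR and capillary electrophoresis.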

[14] = molecular target: Transcription factor Sp1 (Homo sapiens) (UniProt P08047); test: ATG_Sp1_CIS: Attagene CIS-FACTORIAL HepG2 Assay for human Specificity Protein 1 (Sp1) (AID 2282961); conditions: HepG2 Sp1 cis-reporter transcription, actives raise or lower the signal
Sequence of Transcription factor Sp1 (Homo sapiens) (P08047 whole entry, looked up, the tested form may be a part): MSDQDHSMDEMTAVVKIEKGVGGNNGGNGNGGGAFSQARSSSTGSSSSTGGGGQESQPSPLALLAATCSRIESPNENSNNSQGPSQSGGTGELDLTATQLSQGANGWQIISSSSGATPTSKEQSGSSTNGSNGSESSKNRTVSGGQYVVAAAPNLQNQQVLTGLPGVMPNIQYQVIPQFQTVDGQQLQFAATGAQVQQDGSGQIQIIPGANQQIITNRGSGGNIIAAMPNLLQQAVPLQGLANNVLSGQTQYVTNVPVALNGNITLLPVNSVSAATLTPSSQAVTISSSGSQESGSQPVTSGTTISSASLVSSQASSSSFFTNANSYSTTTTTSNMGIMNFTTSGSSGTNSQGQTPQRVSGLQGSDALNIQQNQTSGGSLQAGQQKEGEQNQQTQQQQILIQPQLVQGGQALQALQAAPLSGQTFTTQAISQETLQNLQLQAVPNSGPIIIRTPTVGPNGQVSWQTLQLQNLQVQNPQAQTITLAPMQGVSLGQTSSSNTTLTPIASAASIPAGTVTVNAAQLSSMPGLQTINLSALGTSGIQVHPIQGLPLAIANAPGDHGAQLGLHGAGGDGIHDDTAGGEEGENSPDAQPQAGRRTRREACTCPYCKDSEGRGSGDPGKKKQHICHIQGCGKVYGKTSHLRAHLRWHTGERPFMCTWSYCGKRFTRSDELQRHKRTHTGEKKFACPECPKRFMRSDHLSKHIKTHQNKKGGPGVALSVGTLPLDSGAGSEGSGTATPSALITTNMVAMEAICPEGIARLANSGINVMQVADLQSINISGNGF
Outline: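 Endpoint reflects endogenous Sp1 transcriptional activity, not an exogenous fusion protein: HepG2 cells with transfected cis-regulated reporters, 24 h dosing, RT-PCR/capillary electrophoresis mRNA read-out, DMSO-normalised bidirectional fit.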

[15] = ATG_SREBP_CIS: Attagene CIS-FACTORIAL HepG2 Assay for human Sterol Regulatory Element Binding (SREBP) (AID 2282962); conditions: HepG2 Attagene cis-factorial SREBP reporter, mRNA; actives raise or lower the signal
Outline: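 Endogenous factor activity is measured in HepG2 through multiplexed reporter units under cis-element control. Following a 24 h incubation, reporter transcripts are reverse-transcribed, PCR-amplified and sized by capillary electrophoresis; activity is fitted in both directions relative to DMSO.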

[16] = ATG_TA_CIS: Attagene CIS-FACTORIAL HepG2 Assay for human TA Basal Promoter (AID 2282964); conditions: HepG2 Attagene CIS-factorial TA basal promoter reporter; actives raise or lower the signal
Outline: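 HepG2 cells transiently transfected with multiple reporter units under cis promoter elements, reporting endogenous transcription factor activity; this endpoint tracks the TA basal promoter as background control. Reporter mRNA after 24 h dosing measured by RT-PCR/capillary electrophoresis; bidirectional fits versus DMSO.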

[17] = ATG_TCF_b_cat_CIS: Attagene CIS-FACTORIAL HepG2 Assay for human T-Cell-Factor with beta-catenin (TCF/b-cat) (AID 2282965); conditions: HepG2 TCF/beta-catenin cis-reporter transcription, actives raise or lower the signal
Outline: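 Endogenous TCF/LEF activity read as reporter transcript level via RT-PCR and capillary electrophoresis fluorescence in transfected HepG2, 24 h exposure; gain or loss of signal fitted against DMSO controls.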

[18] = ATG_PBREM_CIS: Attagene CIS-FACTORIAL HepG2 Assay for human Phenobarbital-responsive Enhancer Module (PBREM) (AID 2282955); conditions: HepG2 PBREM cis-reporter, Attagene multiplexed transcription; actives raise or lower the signal
Outline: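 Transfected liver-derived HepG2 cells exposed 24 h; PBREM reporter transcript quantified via RT-PCR and capillary electrophoresis, with activity in either direction referenced to DMSO.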

[19] = molecular target: Signal transducer and activator of transcription 3 (Homo sapiens) (UniProt P40763); test: ATG_STAT3_CIS: Attagene CIS-FACTORIAL HepG2 Assay for human Signal Transducer and Activator of Transcription 3 (STAT3) (AID 2282963); conditions: HepG2, Attagene cis-factorial STAT3 reporter transcription; actives raise or lower the signal
Sequence of Signal transducer and activator of transcription 3 (Homo sapiens) (P40763 whole entry, looked up): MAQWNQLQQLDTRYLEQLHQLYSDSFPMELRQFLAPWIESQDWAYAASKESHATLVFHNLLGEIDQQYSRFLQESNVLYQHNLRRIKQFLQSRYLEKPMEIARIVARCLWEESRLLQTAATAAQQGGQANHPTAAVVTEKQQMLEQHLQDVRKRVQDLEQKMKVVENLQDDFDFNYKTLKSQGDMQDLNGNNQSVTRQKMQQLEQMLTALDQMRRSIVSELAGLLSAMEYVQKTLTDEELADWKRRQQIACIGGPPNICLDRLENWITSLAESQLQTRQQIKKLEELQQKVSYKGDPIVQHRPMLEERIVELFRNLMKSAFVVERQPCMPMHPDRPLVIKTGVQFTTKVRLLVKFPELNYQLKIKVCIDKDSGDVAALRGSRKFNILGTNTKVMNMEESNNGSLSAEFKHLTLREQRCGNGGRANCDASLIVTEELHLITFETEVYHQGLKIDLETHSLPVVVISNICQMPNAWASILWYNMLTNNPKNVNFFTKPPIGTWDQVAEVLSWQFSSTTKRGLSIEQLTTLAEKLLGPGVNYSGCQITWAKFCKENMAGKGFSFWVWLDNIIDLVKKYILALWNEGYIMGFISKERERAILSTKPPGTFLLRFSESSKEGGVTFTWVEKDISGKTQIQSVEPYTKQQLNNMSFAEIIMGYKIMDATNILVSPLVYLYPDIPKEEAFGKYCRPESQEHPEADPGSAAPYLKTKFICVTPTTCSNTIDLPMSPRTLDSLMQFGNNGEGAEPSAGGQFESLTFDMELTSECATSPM
Outline: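 Readout is reporter transcript quantified by RT-PCR and capillary electrophoresis, with 6-FAM primer extension and HpaI digestion. Total RNA is taken 24 h after dosing transiently transfected HepG2 carrying cis-regulated reporter units. Bidirectional fit against DMSO.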

Measured: AC50

O=[Si]=O
not listed: [18] | [19]
inactive: all other assays above

Cc1occc(=O)c1O
not listed: [1] | [11] | [17] | [19]
inactive: all other assays above

COC(=O)[C@H]1[C@H]2C[C@@H]3c4[nH]c5cc(OC)ccc5c4CCN3C[C@H]2C[C@@H](OC(=O)c2cc(OC)c(OC)c(OC)c2)[C@@H]1OC
active: [8] 3.49 µM | [9] 8.41 µM | [15] 3.96 µM
not listed: [5] | [10] | [17] | [18] | [19]
inactive: all other assays above

O=C1OC(c2ccc(O)cc2)(c2ccc(O)cc2)c2ccccc21
active: [2] 70.1 µM | [6] 133 µM | [7] 146 µM | [8] 45.1 µM | [18] 4.42 µM | [9] 36.6 µM | [12] 26.7 µM | [14] 41.2 µM | [15] 27.6 µM | [16] 27.7 µM | [17] 27.5 µM
inactive: [3] | [4] | [10] | [13]

CCOCCOCCO
not listed: [18]
inactive: all other assays above

O=C1NC(=O)C(c2ccccc2)(c2ccccc2)N1
not listed: [5] | [17]
inactive: all other assays above

CC(=O)O[C@]1(C(C)=O)CC[C@H]2[C@@H]3C=C(Cl)C4=CC(=O)[C@@H]5C[C@@H]5[C@]4(C)[C@H]3CC[C@@]21C
active: [2] 77.5 µM | [6] 165 µM and 57.2 µM | [7] 83.8 µM [middle of 4 runs] | [8] 100 µM [middle of 4 runs] | [9] 27.3 µM and 66.1 µM and 100 µM | [10] 184 µM and 142 µM and 61.5 µM | [13] 100 µM | [14] 154 µM and 170 µM | [15] 29.5 µM and 52.1 µM and 34.3 µM | [16] 54.5 µM
inactive: [2] | [3] | [4] | [6] | [7] | [8] | [9] | [10] | [11] | [12] | [13] | [14] | [15] | [19] | [16] | [17]

Oc1ccc(O)cc1
active: [11] 62.5 µM | [14] 29.1 µM
not listed: [5]
inactive: all other assays above

Cc1ccc(-c2cc(C(F)(F)F)nn2-c2ccc(S(N)(=O)=O)cc2)cc1
active: [8] 6.28 µM | [10] 2.58 µM
not listed: [12] | [18]
inactive: all other assays above

CCCCCCCCCC[N+](C)(C)[O-]
active: [10] 79 µM
not listed: [18] | [19]
inactive: all other assays above

CC(C)(C)c1ccccc1
not listed: [1] | [11] | [17] | [19]
inactive: all other assays above

CS(=O)(=O)c1ccc([C@@H](C[C@H]2CCC(=O)C2)C(=O)Nc2cnccn2)cc1Cl
not listed: [7]
inactive: all other assays above

CC(C)NCC(O)c1ccc(O)c(O)c1 (centres undefined)
active: [10] 52.4 µM
not listed: [5] | [7] | [17] | [18] | [19]
inactive: all other assays above

CC(=O)CC(c1ccccc1)c1c(O)c2ccccc2oc1=O (centres undefined)
active: [10] 59.1 µM and 59.7 µM
not listed: [1] | [7] | [11] | [17] | [18] | [19]
inactive: all other assays above
